# From article PMC11062922 (Nature Chemical Biology, 2023)
# Like-named read-outs stand apart in the source and are kept apart here.
# Experiments:
# Parameters in all cases: species or system human, MV4-11 + K-562 + COLO205 + SK-N-BE2 + OVCAR-8
# ACVR2B = conditions: read-out: apparent Kd, compound concentrations: 100 nM and 1000 nM (sheet 'Samples'), n = 1
# BMPR1A = conditions: read-out: apparent Kd, n = 1
# EPHB3 = conditions: read-out: apparent Kd, n = 1
# PIK3CD = conditions: read-out: apparent Kd, compound concentrations: 100 nM and 1000 nM (sheet 'Samples'), n = 1
# SIK3 = conditions: read-out: apparent Kd, n = 1
# SYK = conditions: read-out: apparent Kd, compound concentrations: 100 nM and 1000 nM (sheet 'Samples'), n = 1
# AURKA = conditions: read-out: apparent Kd, compound concentrations: 100 nM and 1000 nM (sheet 'Samples'), n = 1
# CDK7 = conditions: read-out: apparent Kd, n = 1
# NUAK1 = conditions: read-out: apparent Kd, n = 1
# PIK3CG = conditions: read-out: apparent Kd, compound concentrations: 100 nM and 1000 nM (sheet 'Samples'), n = 1
# PRKAG1 = conditions: read-out: apparent Kd, n = 1
# STK10 = conditions: read-out: apparent Kd; compound concentrations: 100 nM and 1000 nM (sheet 'Samples'), CATDS: 1.3341325559896399E-2; n = 1
# LIMK1 = conditions: read-out: apparent Kd, n = 1
# PIM2 = conditions: read-out: apparent Kd, n = 1
# MAPK8 = conditions: read-out: apparent Kd; compound concentrations: 100 nM and 1000 nM (sheet 'Samples'), CATDS: 2.6376171995156399E-2; n = 1
# ERBB3 = conditions: read-out: apparent Kd; compound concentrations: 100 nM and 1000 nM (sheet 'Samples'), CATDS: 0.18333833775407599; n = 1
# [1] = compound concentrations:100 nM and 1000 nM (sheet 'Samples')
compound,measurement,setting,value
Cc1ccc(O)cc1Nc1ccnc2cc(-c3ccc(CN4CCCCC4)o3)ccc12 [GW557777X],potency estimated from few doses,ACVR2B; CATDS: 2.4906220143484401E-2,45.3 nM
same,potency estimated from few doses,"BMPR1A; compound concentrations: 100 nM and 1000 nM (sheet 'Samples'), CATDS: 1.65124596245807E-2",269 nM
same,potency estimated from few doses,"EPHB3; compound concentrations: 100 nM and 1000 nM (sheet 'Samples'), CATDS: 2.1562283576004201E-2",78.2 nM
same,potency estimated from few doses,PIK3CD; CATDS: 1.8513434924081099E-2,151 nM
same,potency estimated from few doses,"SIK3; compound concentrations: 100 nM and 1000 nM (sheet 'Samples'), CATDS: 1.3583905279374199E-2",975 nM
same,potency estimated from few doses,SYK; CATDS: 1.2716705388879999E-2,1860 nM
CN1C(=O)c2ccccc2N(C)c2nc(Nc3cnn(C4CCNCC4)c3)ncc21 [XMD-17-51],potency estimated from few doses,AURKA; CATDS: 0.190670193315162,5.82 nM
same,potency estimated from few doses,"CDK7; compound concentrations: 100 nM and 1000 nM (sheet 'Samples'), CATDS: 1.6224786894182001E-2",901 nM
same,potency estimated from few doses,"NUAK1; compound concentrations: 100 nM and 1000 nM (sheet 'Samples'), CATDS: 0.118275245978952",11.6 nM
same,potency estimated from few doses,PIK3CD; CATDS: 3.4664155585902003E-2,111 nM
same,potency estimated from few doses,PIK3CG; CATDS: 5.0205811396743898E-2,50.7 nM
same,potency estimated from few doses,"PRKAG1; compound concentrations: 100 nM and 1000 nM (sheet 'Samples'), CATDS: 1.89897373320012E-2",530 nM
same,potency estimated from few doses,"SIK3; compound concentrations: 100 nM and 1000 nM (sheet 'Samples'), CATDS: 1.5899502438213298E-2",973 nM
same,potency estimated from few doses,STK10,2180 nM
CNC1=NC(=O)/C(=C/c2ccc3ncccc3c2)S1 [RO4595949-000],potency estimated from few doses,PIK3CG; CATDS: 8.0370856047911096E-2,401 nM
Cc1cccc(Nc2nc(NCCN)ncc2C(N)=O)c1 [GSK1292139B],potency estimated from few doses,"NUAK1; compound concentrations: 100 nM and 1000 nM (sheet 'Samples'), CATDS: 0.100745572773025",611 nM
same,potency estimated from few doses,SYK; CATDS: 7.0539324655896005E-2,1500 nM
NC1=NC(=O)/C(=C/c2ccc3ncccc3c2)S1 [RO4569139-000],potency estimated from few doses,PIK3CG; CATDS: 0.108121816897262,432 nM
CCN(CC)CCOc1ccc(Nc2ncc3cc(-c4c(Cl)cccc4Cl)c(=O)n(C)c3n2)cc1 [SB-601273],potency estimated from few doses,BMPR1A; [1],538 nM
same,potency estimated from few doses,EPHB3; [1],1220 nM
same,potency estimated from few doses,LIMK1; [1],1110 nM
same,potency estimated from few doses,SIK3; [1],201 nM
CS(=O)(=O)Cc1ccc(Nc2nccc(-c3c(-c4cccc(NC(=O)C5CCCCC5)c4)nn4ncccc34)n2)cc1 [GSK350559A],potency estimated from few doses,PIM2; [1],2040 nM
COc1ccc(-c2nc3n(c2-c2ccncc2)CCC3)cc1.COc1ccc(-c2nc3n(c2-c2ccncc2)CCC3)cc1.O=S(=O)(O)O.O=S(=O)(O)O [SKF-104493-B2],potency estimated from few doses,"PIM2; compound concentrations: 100 nM and 1000 nM (sheet 'Samples'), CATDS: 0.11675722362862",1570 nM
CN(C)Cc1ccc(-c2ccc3c(Nc4ccc(Oc5ccccn5)cc4)ccnc3c2)o1 [GW567148X],potency estimated from few doses,"CDK7; compound concentrations: 100 nM and 1000 nM (sheet 'Samples'), CATDS: 2.45792325734666E-2",573 nM
O=S(=O)(CCOCc1ccc(-c2ccc3ncnc(Nc4ccc(OCc5cccc(F)c5)c(Cl)c4)c3c2)o1)c1ccccc1 [GW615311X],potency estimated from few doses,AURKA; CATDS: 3.2222679542607199E-2,1020 nM
same,potency estimated from few doses,"LIMK1; compound concentrations: 100 nM and 1000 nM (sheet 'Samples'), CATDS: 2.6639361665983699E-2",1500 nM
same,potency estimated from few doses,MAPK8,1540 nM
same,potency estimated from few doses,PIK3CD; CATDS: 0.10575353255485199,176 nM
same,potency estimated from few doses,PIK3CG; CATDS: 3.2678630734210498E-2,992 nM
same,potency estimated from few doses,"PRKAG1; compound concentrations: 100 nM and 1000 nM (sheet 'Samples'), CATDS: 2.7047929037046701E-2",1450 nM
same,potency estimated from few doses,SYK; CATDS: 2.2434221169995199E-2,2300 nM
Fc1cc(Cl)ccc1Nc1ccnc2cc(-c3ccc(CN4CCOCC4)o3)ccc12 [GW560109X],potency estimated from few doses,ACVR2B; CATDS: 7.2197051902398501E-2,673 nM
same,potency estimated from few doses,"SIK3; compound concentrations: 100 nM and 1000 nM (sheet 'Samples'), CATDS: 5.0355620048332002E-2",1910 nM
COc1cccc(-n2cnc3c(N/N=C/c4ccncc4)ncnc32)c1 [GW813360X],potency estimated from few doses,ERBB3,961 nM
CN1CCN(Cc2ccc(NC(=O)Nc3ccc(N(C)c4ccnc(Nc5ccc(CS(C)(=O)=O)cc5)n4)cc3)cc2)CC1.Cl [GW827654A],potency estimated from few doses,AURKA; CATDS: 6.4898936627914502E-2,288 nM
COc1cc2ncn(-c3cc(OCCCc4ccccc4)c(C(N)=O)s3)c2cc1OC [GSK205189A],potency estimated from few doses,CDK7; [1],79.1 nM
same,potency estimated from few doses,NUAK1; [1],1770 nM
same,potency estimated from few doses,PRKAG1; [1],1310 nM
Nc1ncc(-c2cn[nH]c2)c2scc(-c3ccc4c(c3)CCN4C(=O)Cc3ccccc3)c12 [GSK2593067A],potency estimated from few doses,PIK3CD; CATDS: 0.15776824540953199,196 nM
